Calls of active or inactive are those of the source.
Assays:
[1] = E. coli DRC41 culture turbidity changes, primary screen, E. coli filamentation inducer project, strain DRC41, OD650, 48 h (AID 1152);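 note: E. coli MC1000 strain DRC41 lacking acrAB efflux pump and sulA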; details: E. coli DRC41 (acrAB sulA), higher = more signal, called active from +8 up or from −8 down
[2] = small-molecule binders of probe aLefty1, primary screen, biochemical, small-molecule microarray, 635/667 nm fluorescence (AID 1153); details: higher = more signal;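 note: score merges spot fluorescence with signal-to-noise ratio from the scanned slide images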
[3] = PSAC antagonists in infected red cells, primary screen, cell-based, P. falciparum Indochina, OD700, 1 h (AID 1154); details: P. falciparum Indochina infected RBC osmotic lysis, higher = more signal, called active from +8 up or from −8 down
[4] = PSAC antagonists in infected red cells, primary screen, cell-based, P. falciparum Indochina, OD700, 2 h (AID 1155);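 note: lysis reports solute entry through the parasite surface anion channel PSAC; channel blockers reduce lysis of infected cells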; details: P. falciparum Indochina infected erythrocytes, osmotic lysis OD700; higher = more signal, called active from +8 up or from −8 down
[5] = osmotic lysis modulators in infected erythrocytes, primary screen, PSAC antagonist project, cell-based, P. falciparum Indochina, OD700, 3 h (AID 1156); details: higher = more signal, called active from +8 up or from −8 down
[6] = PSAC antagonists in infected red cells, primary screen, cell-based, P. falciparum Indochina, OD700, 18 h (AID 1157); details: P. falciparum Indochina infected erythrocytes, osmotic lysis OD700, 18 h; higher = more signal, called active from +8 up or from −8 down
[7] = modulators of S6 phosphorylation in cells, primary screen, cell-based, A549, cytoblot, luminescence, serum-stimulated (AID 1158); details: A549 phospho-S6 cytoblot, 5 h, higher = more signal;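 note: serum-stimulated A549 lung adenocarcinoma cells; signal is phosphorylated S6 detected by cytoblot immunostaining with HRP secondary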
[8] = molecular target: NADPH oxidase 2 (Homo sapiens) (UniProt P04839); assay: NOX2-dependent H2O2 signal modulators, primary screen, NOX inhibitor project, cell-based, HEK293-NOX2, PMA-stimulated, Amplex Red fluorescence (AID 1159); details: 45 min, higher = more signal, called active from +8 up or from −8 down; note: test concentration not given here
Chain of NADPH oxidase 2 (Homo sapiens) (P04839 whole entry, looked up): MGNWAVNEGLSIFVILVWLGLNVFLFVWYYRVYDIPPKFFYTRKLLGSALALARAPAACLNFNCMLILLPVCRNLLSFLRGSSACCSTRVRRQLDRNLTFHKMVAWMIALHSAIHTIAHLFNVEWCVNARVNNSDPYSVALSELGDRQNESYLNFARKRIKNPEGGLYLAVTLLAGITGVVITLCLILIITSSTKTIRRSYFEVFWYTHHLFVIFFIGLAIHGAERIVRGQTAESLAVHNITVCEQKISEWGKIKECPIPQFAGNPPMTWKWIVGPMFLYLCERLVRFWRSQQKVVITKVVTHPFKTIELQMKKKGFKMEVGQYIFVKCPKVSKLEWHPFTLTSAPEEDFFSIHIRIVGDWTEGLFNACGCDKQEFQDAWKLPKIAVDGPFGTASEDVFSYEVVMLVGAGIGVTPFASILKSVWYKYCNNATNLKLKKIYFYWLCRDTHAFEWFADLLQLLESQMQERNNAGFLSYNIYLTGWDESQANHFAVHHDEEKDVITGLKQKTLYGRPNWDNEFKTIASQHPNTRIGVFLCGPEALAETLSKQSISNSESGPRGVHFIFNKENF

[9] = molecular target: NADPH oxidase 4 (Homo sapiens) (UniProt Q9NPH5); assay: NOX4-dependent H2O2 signal modulators, primary screen, NOX inhibitor project, cell-based, HEK293-NOX4, tetracycline-induced, Amplex Red fluorescence (AID 1160); details: 45 min, higher = more signal, called active from +8 up or from −8 down
Chain of NADPH oxidase 4 (Homo sapiens) (Q9NPH5 whole entry, looked up): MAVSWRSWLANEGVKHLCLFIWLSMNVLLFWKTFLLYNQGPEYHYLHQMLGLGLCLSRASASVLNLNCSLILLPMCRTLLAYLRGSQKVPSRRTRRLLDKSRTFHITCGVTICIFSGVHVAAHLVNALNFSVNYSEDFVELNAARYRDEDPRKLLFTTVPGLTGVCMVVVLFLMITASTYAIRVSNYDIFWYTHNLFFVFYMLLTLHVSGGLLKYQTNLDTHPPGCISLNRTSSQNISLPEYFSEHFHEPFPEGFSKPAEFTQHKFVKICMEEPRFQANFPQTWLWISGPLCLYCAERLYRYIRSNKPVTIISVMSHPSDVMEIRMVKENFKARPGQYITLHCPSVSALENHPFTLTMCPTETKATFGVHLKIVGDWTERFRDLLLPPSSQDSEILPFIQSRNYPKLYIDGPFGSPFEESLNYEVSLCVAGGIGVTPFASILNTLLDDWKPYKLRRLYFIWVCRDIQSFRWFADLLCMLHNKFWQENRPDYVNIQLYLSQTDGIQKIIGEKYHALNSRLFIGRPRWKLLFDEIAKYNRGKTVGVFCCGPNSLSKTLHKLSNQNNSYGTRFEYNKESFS

[10] = molecular target: NADPH oxidase 5 (Homo sapiens) (UniProt Q96PH1); assay: NOX5-dependent H2O2 signal modulators, primary screen, NOX inhibitor project, cell-based, HEK293-NOX5, Amplex Red fluorescence (AID 1161); details: HEK293-NOX5, ionomycin, 45 min, higher = more signal
Chain of NADPH oxidase 5 (Homo sapiens) (Q96PH1 whole entry, looked up): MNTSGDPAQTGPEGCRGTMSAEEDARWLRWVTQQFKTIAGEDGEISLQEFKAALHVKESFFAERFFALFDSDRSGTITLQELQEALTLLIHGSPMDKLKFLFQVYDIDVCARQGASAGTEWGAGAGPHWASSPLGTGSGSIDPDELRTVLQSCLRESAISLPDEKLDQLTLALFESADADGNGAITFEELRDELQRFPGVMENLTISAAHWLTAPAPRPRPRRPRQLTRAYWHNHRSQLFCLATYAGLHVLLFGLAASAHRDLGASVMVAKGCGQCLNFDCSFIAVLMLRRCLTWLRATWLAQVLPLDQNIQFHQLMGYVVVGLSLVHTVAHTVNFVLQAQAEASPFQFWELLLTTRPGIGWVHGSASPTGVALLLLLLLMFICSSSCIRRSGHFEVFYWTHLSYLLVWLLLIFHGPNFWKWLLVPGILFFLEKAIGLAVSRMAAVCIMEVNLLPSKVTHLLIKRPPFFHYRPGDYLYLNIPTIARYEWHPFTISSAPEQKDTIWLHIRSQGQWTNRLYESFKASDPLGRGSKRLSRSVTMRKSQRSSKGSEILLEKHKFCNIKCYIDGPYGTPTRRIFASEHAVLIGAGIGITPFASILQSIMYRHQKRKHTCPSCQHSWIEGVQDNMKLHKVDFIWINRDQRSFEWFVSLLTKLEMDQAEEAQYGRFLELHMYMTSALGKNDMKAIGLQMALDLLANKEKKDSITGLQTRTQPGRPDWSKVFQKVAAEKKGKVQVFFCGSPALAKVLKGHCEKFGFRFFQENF

[11] = A549 cell viability effects, profiling panel, calcein-AM fluorescence, 48 h, basal (AID 1162); details: higher = more signal; note: test concentration not given here
[12] = adipocyte viability effects, profiling panel, cell-based, 3T3-L1 adipocytes, calcein-AM fluorescence, 48 h, basal (AID 1163); details: 3T3-L1 adipocytes viability, higher = more signal; note: test concentration not given here
[13] = HepG2 cell viability effects, profiling panel, calcein-AM fluorescence, 48 h, basal (AID 1164); details: higher = more signal; note: test concentration not given here
[14] = MM1S cell viability effects, profiling panel, calcein-AM fluorescence, 48 h, basal (AID 1165); details: higher = more signal;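 note: viability of MM1S multiple myeloma cells under basal unstimulated conditions; test concentration not given here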
[15] = basal RPMI8226 viability, no added stimulus, profiling panel, cell-based, calcein-AM fluorescence, 48 h, PK04 Diversity Set (AID 1166); details: RPMI8226 myeloma viability, higher = more signal;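 note: cells grown under basal conditions without added stimulus; test concentration not given here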
[16] = basal HepG2 mitochondrial membrane potential changes, profiling panel, cell-based, JC-1 fluorescence, 24 h, 100 nL compound (AID 1167); details: higher = more signal; note: test concentration not given here
[17] = basal 3T3-L1 adipocyte mitochondrial potential changes, profiling panel, cell-based, JC-1 fluorescence, 3T3-L1 adipocytes, 24 h, 100 nL compound (AID 1168); details: JC-1 mitochondrial fluorescence, higher = more signal, called active from +8 up or from −8 down; note: test concentration not given here
[18] = basal RPMI8226 mitochondrial membrane potential changes, profiling panel, cell-based, JC-1 fluorescence, 24 h, 100 nL compound (AID 1169); details: RPMI8226 myeloma, JC-1 mitochondrial potential fluorescence, higher = more signal; note: test concentration not given here
[19] = basal MM1S mitochondrial membrane potential changes, profiling panel, cell-based, JC-1 fluorescence, 24 h, 100 nL compound (AID 1170); details: higher = more signal; note: test concentration not given here
[20] = A549 lung cancer cell viability effects, profiling panel, resazurin fluorescence, 24 h, PK04 Diversity Set (AID 1171); details: higher = more signal, called active from +8 up or from −8 down; note: test concentration not given here

SMILES: O=C1[C@H]2[C@H]3[C@H](O)[C@H](O)CC(=NOCc4ccccc4)[C@H]3CC[C@H]2C(=O)N1C[C@@H]1CCCO1
- z-score [1]: 0.144 (inactive)
- composite z-score [2]: 0.0455
- z-score [3]: 5.97 (inactive)
- z-score [4]: 0.673 (inactive)
- z-score [5]: -0.0092 (inactive)
- z-score [6]: 0.479 (inactive)
- z-score [7]: 0.067
- z-score [8]: 0.421 (inactive)
- z-score [9]: 0.511 (inactive)
- z-score [10]: -1.46
- z-score [11]: 0.0598
- z-score [12]: -0.247
- z-score [13]: -0.85
- z-score [14]: -0.306
- z-score [15]: 0.422
- z-score [16]: -0.528
- z-score [17]: -1.13 (inactive)
- z-score [18]: -0.669
- z-score [19]: -0.153
- z-score [20]: 0.469 (inactive)

SMILES: C=CCN1C(=O)[C@]2(O[C@H](CCn3cc(CCO)nn3)[C@@H]([Si](C)(C)c3ccc(OC)cc3)[C@@H]2C)c2cc(N3CCOC3=O)ccc21
- z-score [1]: -0.902 (inactive)
- composite z-score [2]: 0.0509
- z-score [3]: 6.82 (inactive)
- z-score [4]: 0.536 (inactive)
- z-score [5]: -0.5 (inactive)
- z-score [6]: 0.376 (inactive)
- z-score [7]: 0.199
- z-score [8]: 0.111 (inactive)
- z-score [9]: 3.32 (inactive)
- z-score [10]: 1.57
- z-score [11]: 0.0694
- z-score [12]: 0.654
- z-score [13]: -0.316
- z-score [14]: -2.64
- z-score [15]: -1.37
- z-score [16]: 0.464
- z-score [17]: -0.0813 (inactive)
- z-score [18]: -0.585
- z-score [19]: -0.539
- z-score [20]: 0.333 (inactive)

SMILES: O=C(CS)NCCCCCNC(=O)[C@@H]1C[C@@H]2C(=O)N[C@@H](Cc3ccccc3)C(=O)N2[C@@H]1c1ccc(O)cc1
- z-score [1]: 0.942 (inactive)
- composite z-score [2]: 0.0839
- z-score [3]: 10.1 (active)
- z-score [4]: 1.07 (inactive)
- z-score [5]: -0.676 (inactive)
- z-score [6]: 0.325 (inactive)
- z-score [7]: -0.205
- z-score [8]: 0.727 (inactive)
- z-score [9]: -0.142 (inactive)
- z-score [10]: 0.0233
- z-score [11]: 0.557
- z-score [12]: 0.239
- z-score [13]: 1.15
- z-score [14]: 0.477
- z-score [15]: 0.617
- z-score [16]: -0.0506
- z-score [17]: -0.325 (inactive)
- z-score [18]: 0.149
- z-score [19]: -0.625
- z-score [20]: -0.181 (inactive)

SMILES: C[C@@H]1C=CCC(=O)OC[C@H](C)C(=O)OC[C@H]2O[C@H]1C=C[C@H]2O
- z-score [1]: 0.0366 (inactive)
- composite z-score [2]: -0.15
- z-score [3]: 1.17 (inactive)
- z-score [4]: 0.714 (inactive)
- z-score [5]: 0.0284 (inactive)
- z-score [6]: 0.254 (inactive)
- z-score [7]: 1.68
- z-score [8]: -0.648 (inactive)
- z-score [9]: -2.12 (inactive)
- z-score [10]: -0.384
- z-score [11]: 0.145
- z-score [12]: -0.261
- z-score [13]: -0.139
- z-score [14]: -1.42
- z-score [15]: -0.595
- z-score [16]: 0.482
- z-score [17]: 0.36 (inactive)
- z-score [18]: -0.103
- z-score [19]: -0.314
- z-score [20]: 0.172 (inactive)

SMILES: C[C@@H](c1ccccc1)N1C(=O)[C@H]2[C@H]3[C@H](O)[C@H](O)CC(=NNC(=O)OCc4ccccc4)[C@H]3CC[C@H]2C1=O
- z-score [1]: 0.645 (inactive)
- composite z-score [2]: 0.107
- z-score [3]: 3.27 (inactive)
- z-score [4]: 1.03 (inactive)
- z-score [5]: 0.0197 (inactive)
- z-score [6]: 0.0072 (inactive)
- z-score [7]: 0.296
- z-score [8]: 0.982 (inactive)
- z-score [9]: 1.08 (inactive)
- z-score [10]: 0.412
- z-score [11]: -0.34
- z-score [12]: -0.903
- z-score [13]: -0.208
- z-score [14]: -0.0615
- z-score [15]: 0.127
- z-score [16]: -1.05
- z-score [17]: -0.0829 (inactive)
- z-score [18]: 0.502
- z-score [19]: 0.00989
- z-score [20]: -0.0339 (inactive)

SMILES: Cc1cc(C)c(-c2cc([C@H](C)ON=C3[C@H]4CCn5c(=O)n(-c6ccccc6)c(=O)n5[C@H]4[C@H](O)[C@@H]4O[C@H]34)on2)c(C)c1
- z-score [1]: -0.0555 (inactive)
- composite z-score [2]: 0.218
- z-score [3]: 1.43 (inactive)
- z-score [4]: 0.322 (inactive)
- z-score [5]: 0.347 (inactive)
- z-score [6]: 0.391 (inactive)
- z-score [7]: -0.914
- z-score [8]: 0.0599 (inactive)
- z-score [9]: 0.68 (inactive)
- z-score [10]: -0.114
- z-score [11]: -0.605
- z-score [12]: -0.91
- z-score [13]: -0.887
- z-score [14]: -2.95
- z-score [15]: -3.87
- z-score [16]: 0.668
- z-score [17]: -0.803 (inactive)
- z-score [18]: -1.24
- z-score [19]: -2.39
- z-score [20]: -0.776 (inactive)

SMILES: CCN1C(=O)[C@H]2[C@H]3[C@H](O)[C@H](O)CC(=NOCc4ccccc4)[C@H]3CC[C@H]2C1=O
- z-score [1]: -0.255 (inactive)
- composite z-score [2]: -0.276
- z-score [3]: 1.78 (inactive)
- z-score [4]: 0.012 (inactive)
- z-score [5]: -0.824 (inactive)
- z-score [6]: 0.0113 (inactive)
- z-score [7]: 0.9
- z-score [8]: -0.145 (inactive)
- z-score [9]: 0.32 (inactive)
- z-score [10]: -0.385
- z-score [11]: -0.803
- z-score [12]: -0.0387
- z-score [13]: -0.228
- z-score [14]: -0.463
- z-score [15]: -0.644
- z-score [16]: -1.13
- z-score [17]: -1.37 (inactive)
- z-score [18]: 0.462
- z-score [19]: 0.515
- z-score [20]: -0.0275 (inactive)

SMILES: CCOC(=O)C1=CCC(c2cc3ccccc3[nH]2)NC1 (stereo not given)
- z-score [1]: -0.92 (inactive)
- composite z-score [2]: 0.3
- z-score [3]: 6.29 (inactive)
- z-score [4]: 1.16 (inactive)
- z-score [5]: 2.48 (inactive)
- z-score [6]: 0.829 (inactive)
- z-score [7]: 0.0315
- z-score [8]: -0.246 (inactive)
- z-score [9]: 0.0972 (inactive)
- z-score [10]: 0.287
- z-score [11]: -0.35
- z-score [12]: -0.709
- z-score [13]: 1.08
- z-score [14]: 1.13
- z-score [15]: 0.255
- z-score [16]: 0.4
- z-score [17]: 1.17 (inactive)
- z-score [18]: -0.0143
- z-score [19]: -1.26
- z-score [20]: -0.412 (inactive)

SMILES: CC(C)=NOCc1cccc(-c2cc(-c3ccccc3)no2)c1
- z-score [1]: -1.79 (inactive)
- composite z-score [2]: 0.194
- z-score [3]: 0.648 (inactive)
- z-score [4]: -0.166 (inactive)
- z-score [5]: -0.532 (inactive)
- z-score [6]: -0.388 (inactive)
- z-score [7]: -0.947
- z-score [8]: 1.21 (inactive)
- z-score [9]: 0.439 (inactive)
- z-score [10]: -0.0547
- z-score [11]: -0.398
- z-score [12]: 0.0768
- z-score [13]: 0.0628
- z-score [14]: -1.06
- z-score [15]: -0.375
- z-score [16]: -0.499
- z-score [17]: -0.302 (inactive)
- z-score [18]: -0.112
- z-score [19]: 0.354
- z-score [20]: -0.798 (inactive)

From PubChem BioAssay
